Measured values taken from PubChem BioAssay (Tox21).
Inconclusive results are not listed. The source made the active and inactive calls. Unless noted, calls follow the shape of the full dose curve.

Legend:
[1] = qHTS assay to identify small molecule agonists of the sonic hedgehog signaling (Shh) pathway (AID 1259368);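 also: NIH/3T3-derived 3T3Gli1-Luc cells carrying a stable Gli1-driven firefly luciferase reporter; series mostly up to about 92 µM; nearly all actives have a fitted effect of over 15% in size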
In short: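 Luminescent signal was taken as a measure of Gli1-controlled luciferase expression in stably transfected NIH/3T3-derived cells that had been treated for 24 hr with compounds delivered in DMSO.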

[2] = qHTS assay to identify small molecule antagonists of the sonic hedgehog signaling (Shh) pathway (AID 1259369); also: nearly all actives have a fitted effect of over 45% in size; also: potency is read from the fitted curve at half-maximal effect
In short: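 Screening used 3T3Gli1-Luc cells at 2,000 per well, compounds delivered in DMSO, and conditioned medium as agonist stimulus; plates incubated 24hr at 37 C and 5% CO2 before a 30min luciferase step.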

[3] = target: Estrogen receptor beta (Homo sapiens) (UniProt Q92731); assay: qHTS assay to identify small molecule agonists of the estrogen receptor beta (ER-beta) signaling pathway (AID 1259377; active = well fitted activation curve with a large enough effect in the signal ratio in the repeat runs, not every such curve was filed as active; the % refers to the signal ratio)
In short: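 ER-beta-UAS-bla HEK293T (GripTite) cells carrying a UAS-driven beta-lactamase reporter, in medium with 2% charcoal-stripped FBS, were exposed to compounds for 16 hr at 37C; LiveBLAzer B/G FRET substrate was then added and fluorescence read after 2 hours at room temperature.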

[4] = qHTS assay to identify small molecule agonists of the androgen receptor (AR) signaling pathway in the presence of an antagonist - cell viability counter screen (AID 1259379; active = well fitted curve in the direction sought with a large enough effect in the repeat runs; an effect the other way counts as inactive or inconclusive; also: nearly all actives have a fitted effect of over 25% in size; also: potency is read from the fitted curve at half-maximal effect)
In short: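 In MDA-kb2 cells (human breast carcinoma, MMTV-luciferase), compounds at 15 concentrations plus 3.0uM nilutamide; 16 hr, 37C, 0% CO2; CellTiter-Fluor fluorescence read for viability.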

[5] = qHTS assay to identify small molecule agonists or antagonists of the thyroid stimulating hormone receptor (TSHR) signaling pathway - wild type cell line counter screen (AID 1259384)
In short: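 Wild-type Hek293 cells, 800/well, 18 h at 37C, then compound with Ro20-1724 for 30 min RT. cAMP by HTRF (cAMP-d2/anti-cAMP cryptate), 1 h RT, fluorescence read. 15 concentrations, triplicates.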

[6] = target: Estrogen receptor beta (Homo sapiens) (UniProt Q92731); assay: qHTS assay to identify small molecule antagonists of the estrogen receptor beta (ER-beta) signaling pathway (AID 1259378; active = well fitted inhibition curve with a large enough effect in the signal ratio in the repeat runs, not every such curve was filed as active; the % refers to the signal ratio; also: potency is read from the fitted curve at half-maximal effect)
In short: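 ER-beta-UAS-bla HEK293T cells in 2% charcoal-stripped FBS medium treated with compound plus 1nM final 17-beta-estradiol for 16 hr at 37C. Beta-lactamase reporter read by FRET substrate fluorescence after 2 hours at room temperature.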

[7] = qHTS assay to identify small molecule agonists of the estrogen receptor beta (ER-beta) signaling pathway - cell viability counter screen (AID 1259380; active = well fitted curve in the direction sought with a large enough effect in the repeat runs; an effect the other way counts as inactive or inconclusive; also: nearly all actives have a fitted effect of over 30% in size; also: potency is read from the fitted curve at half-maximal effect)
In short: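 Viability of ER-beta-UAS-bla HEK293T cells was determined by CellTiter-Glo luminescence following 16 hr treatment with test compounds at 37C.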

[8] = qHTS assay to identify small molecule antagonists of the estrogen receptor beta (ER-beta) signaling pathway - cell viability counter screen (AID 1259382; active = well fitted curve in the direction sought with a large enough effect in the repeat runs; an effect the other way counts as inactive or inconclusive; also: nearly all actives have a fitted effect of over 55% in size; also: potency is read from the fitted curve at half-maximal effect)
In short: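 Tox21 10K library tested in qHTS format on ER-beta-bla HEK293T cells stimulated with 1nM E2; 16 hr treatment at 37C. Same-well CellTiter-Glo luminescence served as the cell viability measure.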

[9] = target: Estrogen receptor (Homo sapiens) (UniProt P03372); assay: qHTS assay to identify small molecule agonists of the estrogen receptor alpha (ER-alpha) signaling pathway in the presence of an antagonist (AID 1259383); also: top concentration of the series differs between compounds; nearly all actives have a fitted effect of over 15% in size
In short: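 In VM7Luc4E2 cells, 4,000 per well, compounds at 15 concentrations were co-incubated 22hr at 37C with 10.0nM final ICI-182,780. Luminescence from the stably transfected 4×ERE-luciferase reporter was recorded 30min after ONE-Glo addition.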

[10] = target: Androgen receptor (Homo sapiens) (UniProt P10275); assay: qHTS assay to identify small molecule agonists of the androgen receptor (AR) signaling pathway in the presence of an antagonist (AID 1259381); also: nearly all actives have a fitted effect of over 15% in size
In short: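 Here, 15-concentration compound series were pin-transferred onto MDA-kb2 MMTV-luciferase cells already dosed with nilutamide (3.0uM final). After 16hr at 37C, ONE-Glo was added and luminescence read 30min later at room temperature.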

Measured: Potency

Androgen receptor (Homo sapiens), sequence (P10275 whole entry, looked up): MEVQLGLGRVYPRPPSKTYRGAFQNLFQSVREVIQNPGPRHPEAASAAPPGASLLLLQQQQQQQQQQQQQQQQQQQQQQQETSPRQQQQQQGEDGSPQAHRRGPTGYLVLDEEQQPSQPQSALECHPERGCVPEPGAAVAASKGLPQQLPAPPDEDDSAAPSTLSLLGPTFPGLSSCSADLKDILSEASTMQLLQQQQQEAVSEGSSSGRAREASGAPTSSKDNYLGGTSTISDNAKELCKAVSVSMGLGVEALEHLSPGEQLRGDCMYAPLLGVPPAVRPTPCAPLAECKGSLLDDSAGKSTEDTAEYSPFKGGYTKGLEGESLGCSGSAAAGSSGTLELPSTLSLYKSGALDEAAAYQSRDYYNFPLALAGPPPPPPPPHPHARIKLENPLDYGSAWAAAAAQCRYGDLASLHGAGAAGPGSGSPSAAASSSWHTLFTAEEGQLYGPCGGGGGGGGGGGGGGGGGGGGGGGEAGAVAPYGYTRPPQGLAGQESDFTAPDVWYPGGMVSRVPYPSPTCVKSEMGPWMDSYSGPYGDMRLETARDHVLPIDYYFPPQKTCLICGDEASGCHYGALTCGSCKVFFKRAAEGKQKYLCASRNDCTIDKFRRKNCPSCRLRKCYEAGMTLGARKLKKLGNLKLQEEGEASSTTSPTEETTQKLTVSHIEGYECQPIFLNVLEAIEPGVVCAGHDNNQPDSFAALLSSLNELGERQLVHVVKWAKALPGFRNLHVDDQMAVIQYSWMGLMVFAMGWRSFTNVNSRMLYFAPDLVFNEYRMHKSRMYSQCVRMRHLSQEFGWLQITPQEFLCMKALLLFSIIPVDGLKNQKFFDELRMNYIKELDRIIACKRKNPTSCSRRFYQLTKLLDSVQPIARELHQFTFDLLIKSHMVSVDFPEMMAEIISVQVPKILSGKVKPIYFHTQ
Estrogen receptor (Homo sapiens), sequence (P03372 whole entry, looked up): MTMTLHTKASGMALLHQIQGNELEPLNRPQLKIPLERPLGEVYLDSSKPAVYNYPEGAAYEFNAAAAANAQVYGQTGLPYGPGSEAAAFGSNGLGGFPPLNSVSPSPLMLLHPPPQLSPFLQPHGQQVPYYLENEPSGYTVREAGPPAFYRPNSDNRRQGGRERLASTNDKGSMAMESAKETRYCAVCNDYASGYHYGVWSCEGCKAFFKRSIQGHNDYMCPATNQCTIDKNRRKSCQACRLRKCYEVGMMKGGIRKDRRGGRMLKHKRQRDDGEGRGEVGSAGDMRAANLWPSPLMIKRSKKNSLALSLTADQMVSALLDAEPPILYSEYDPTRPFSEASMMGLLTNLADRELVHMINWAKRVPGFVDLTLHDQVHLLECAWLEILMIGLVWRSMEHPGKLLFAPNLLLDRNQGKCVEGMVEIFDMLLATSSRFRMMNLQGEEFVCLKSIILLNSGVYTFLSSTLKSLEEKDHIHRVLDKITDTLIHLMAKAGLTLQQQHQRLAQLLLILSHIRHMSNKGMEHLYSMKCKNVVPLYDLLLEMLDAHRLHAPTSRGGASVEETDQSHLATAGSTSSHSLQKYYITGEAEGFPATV
Estrogen receptor beta (Homo sapiens), sequence (Q92731 whole entry, looked up): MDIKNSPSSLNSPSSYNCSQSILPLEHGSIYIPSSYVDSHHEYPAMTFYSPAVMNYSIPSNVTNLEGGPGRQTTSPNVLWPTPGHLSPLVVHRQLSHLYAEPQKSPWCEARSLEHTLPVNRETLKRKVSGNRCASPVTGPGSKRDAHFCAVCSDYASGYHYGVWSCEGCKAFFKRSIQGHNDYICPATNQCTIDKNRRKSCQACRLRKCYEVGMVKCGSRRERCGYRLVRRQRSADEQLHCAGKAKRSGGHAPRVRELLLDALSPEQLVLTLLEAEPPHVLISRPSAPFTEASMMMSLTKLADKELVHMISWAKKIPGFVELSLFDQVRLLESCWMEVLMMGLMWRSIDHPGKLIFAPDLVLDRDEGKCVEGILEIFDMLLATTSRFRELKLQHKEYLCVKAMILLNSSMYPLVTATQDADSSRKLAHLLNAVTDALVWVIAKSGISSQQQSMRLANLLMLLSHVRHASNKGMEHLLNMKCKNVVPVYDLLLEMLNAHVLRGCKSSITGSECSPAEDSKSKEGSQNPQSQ

C=CC(=O)OCC1CC2CC1C1CCC(COC(=O)C=C)C21 (centres undefined)
inactive: [1] | [3] | [4] | [5]
active: [2] 19.3 µM

Cc1cc2c(OCC(CNC(C)(C)C)OC(=O)c3ccccc3)cccc2[nH]1 (centres undefined)
inactive: [1] | [3] | [6] | [7] | [5]
active: [2] 8.41 µM

O=C(O)CCc1nc(-c2ccccc2)c(-c2ccccc2)o1
inactive: [1] | [2] | [3] | [8] | [9] | [5]

CC(=O)OCC(=O)NCCCOc1cccc(CN2CCCCC2)c1
not listed: [4] | [9]
inactive: all other assays above

Cc1cccc(N(C)C(=S)Oc2ccc3c(c2)CCC3)c1
inactive: [1] | [2] | [3] | [4] | [8] | [9]

C=C/C(C)=C/C/C=C(\C)CCC=C(C)C
active: [2] 27.3 µM
not listed: [6] | [7] | [10]
inactive: all other assays above

C[C@@H]1CN(CCCn2c3ccccc3c3ccccc32)C[C@H](C)N1
active: [2] 10.6 µM | [6] 13.3 µM | [7] 10.6 µM | [8] 11.9 µM
inactive: [1] | [3] | [5]

CN1C[C@H](C(=O)N[C@]2(C)O[C@@]3(O)[C@@H]4CCCN4C(=O)[C@H](Cc4ccccc4)N3C2=O)C[C@@H]2c3cccc4[nH]cc(c34)C[C@H]21
inactive: [1] | [2] | [3] | [9] | [5]

NCCNCCO
not listed: [3] | [10]
inactive: all other assays above

CCn1cc(C(=O)O)c(=O)c2cc(F)c(N3CCNCC3)cc21
not listed: [4] | [8] | [10]
inactive: all other assays above

CCCCOc1ccc(OCCCN2CCOCC2)cc1
active: [2] 13.3 µM
not listed: [4] | [7] | [10]
inactive: all other assays above

COc1ccccc1NC(=O)c1cc2ccccc2cc1O
inactive: [1] | [10] | [9] | [5]
active: [2] 27.3 µM | [6] 17.2 µM | [7] 54.5 µM

OC[C@H]1O[C@@H](n2cnc3c(=S)nc[nH]c32)[C@H](O)[C@@H]1O
inactive: [1] | [2] | [3] | [4] | [5]
active: [7] 2.11 µM

O=C(Nc1cccc2c(=O)cc(-c3nn[nH]n3)oc12)c1ccc(OCCCCc2ccccc2)cc1
inactive: [1] | [2] | [3] | [6] | [5]
active: [7] 10.6 µM

Cc1cc(O)c(C)c(C)c1O
inactive: [1] | [2] | [4] | [7] | [10] | [8]

CN1C(=O)c2ccccc2C1=O
inactive: [1] | [6] | [7] | [8] | [5]
active: [2] 43.3 µM

CCOc1cccc(-n2cc(C(=O)N3CCN(c4cc(C(=O)O)c5ccccc5c4)CC3)nc2-c2ccc(C)cc2)c1
inactive: [1] | [2] | [3] | [4] | [10]
active: [7] 14.7 µM

Clc1cc(Cl)nc(Cl)n1
not listed: [4] | [9] | [10]
inactive: all other assays above

O=C(O)CCC(=O)C(=O)O
not listed: [6] | [10]
inactive: all other assays above

O=Cc1c2ccccc2c(Cl)c2ccccc12
inactive: [1] | [2] | [6] | [7] | [8] | [9]

O=C(OC(=O)c1ccccc1)c1ccccc1
not listed: [3] | [8]
inactive: all other assays above

CC1(CN2CCC(n3c(=O)[nH]c4ccccc43)CC2)OCc2ccccc2-n2cccc21 (centres undefined)
inactive: [1] | [3] | [9] | [5]
active: [2] 23.7 µM | [4] 29.8 µM | [7] 23.7 µM | [8] 29.8 µM

O=C(O)c1ccc(OCCCOc2ccc(C(=O)O)cc2)cc1
not listed: [3] | [9] | [10]
inactive: all other assays above

CCC(C)(C)OC
not listed: [4] | [6] | [10]
inactive: all other assays above

CCc1ccccc1
not listed: [4] | [10]
inactive: all other assays above

c1ccc2sc(SN(C3CCCCC3)C3CCCCC3)nc2c1
not listed: [4] | [10]
inactive: all other assays above

CC(=O)OCCN(CCOC(C)=O)c1ccc(N=Nc2ccc([N+](=O)[O-])cc2C#N)cc1
inactive: [1] | [3] | [8] | [5]
active: [2] 30.6 µM

CC(C)(O)c1ccc(CNC(=O)c2cccnc2Oc2ccc3nonc3c2)cc1
inactive: [1] | [3] | [4] | [8] | [5]
active: [2] 0.486 µM

C[C@H]1c2cccc(O)c2C(O)=C2C(=O)[C@]3(O)C(O)=C(C(N)=O)C(=O)[C@@H](N(C)C)[C@@H]3[C@@H](O)[C@@H]21
not listed: [3] | [5] | [6]
inactive: all other assays above

COc1cc(N)c(Cl)cc1C(=O)NC1CCN(CCCOc2ccc(F)cc2)CC1OC (centres undefined)
inactive: [1] | [8] | [5]
active: [2] 2.66 µM | [7] 5.96 µM
